# Assay results: ChEMBL document CHEMBL3988442, “University of Dundee, Small-Polar-MMV Screening Library” (2021)
# Screen size: about 48,000 compounds; about 13,000 (27%) showed an effect of 50% or more. Some of the results follow.
# Test system: Wolbachia pipientis
# Assay: Anti-Wolbachia Cell-Based Screen
# Format: functional
# Parameters: scale not given: in the data most compounds retested in dose-response had high values
# Settings: 5 µM
row,Compound,Percent Effect
1,COc1ccc(OCCCN(C)C(=O)C2CCCN2C(N)=O)cc1 (stereo not given),-3.357%
2,CCc1c(C)nc2cc(C3CCN(Cc4cccc(F)c4)C3)nn2c1O (stereo not given),98.22%
3,CN(C)[C@@H]1CCN(C(=O)C2CCOCC2)[C@H]1Cc1ccncc1.O=C(O)C(F)(F)F.O=C(O)C(F)(F)F,-5.936%
4,O=C(NC[C@H]1OC[C@@H](NC(=O)C2CCCC2)[C@@H]1O)c1ccncc1,0%
5,CCN(Cc1noc(CC(C)C)n1)C[C@]1(O)CCCN2CCCC[C@@H]21,2.054%
6,Cc1nnc2n1CCN(Cc1csc(-c3ccc(F)cc3)n1)C2,-7.701%
7,CS(=O)(=O)c1cccc(S(=O)(=O)NCCCN2CCNC(=O)C2)c1,4.336%
8,CCc1oc(C(=O)N2CC[C@H]3CC[C@@H](C2)N3)cc1CN(CC)CC,112%
9,Cc1nnc([C@]23COC[C@H]2CN(Cc2nccs2)C3)o1.O=C(O)C(F)(F)F,-6.391%
10,CCn1nnnc1-c1cccc(NC(=O)CCc2cnn(C)c2)c1,-3.137%
11,CNC(=O)CN1CCCC(Cc2ccccc2OC)C1 (stereo not given),4.844%
12,CCc1nc(CN2CCCC(NCc3cnn(C(C)(C)C)c3)C2)no1 (stereo not given),-2.673%
13,C=Cc1ccc(C(=O)N2CCCC(Nc3ccc(F)c(F)c3)C2)cc1 (stereo not given),-24.37%
14,Cc1ccc(CN(C)Cc2cc(C3CC3)[nH]n2)c(O)n1,7.171%
15,CC(NC(=O)N1CCN(c2ccccc2)CC1)c1nncn1C (stereo not given),1.482%
16,O=C(Nc1nncs1)N(Cc1cccc(F)c1)C1CC1,-1.833%
17,CN(C)C(=O)[C@H]1C[C@H]2OCC[C@H]2N(Cc2ccc(F)cc2)C1.O=C(O)C(F)(F)F,-2.638%
18,COC(=O)CN1CCN(c2nc3c(s2)c(C)nn3C)C(C)C1=O (stereo not given),-10.29%
19,Fc1cccc(Cl)c1CN1CCn2c(nnc2C2CC2)C1,-25.63%
20,CC(C)CNc1c(NCc2ccco2)c(=O)c1=O,131.9%
21,Cc1cnc(C(=O)N2CCN(Cc3csc(C)n3)CC2)cn1,75.58%
22,O=C(CNC(=O)C1CC1)NCc1ccc(Cl)s1,12.79%

row,Compound,Percent Effect
1,CN(C)C(=O)c1ccc2c(c1)N(C)C(CC(=O)NCc1ccno1)CO2 (stereo not given),-14.39%
2,CCn1nc(C)cc1C(=O)OCCNc1ncnc2ccccc12,-8.299%
3,NC(=O)C1=NC2=NS(=O)(=O)c3ccccc3N2N1Cc1ccc(Cl)cc1,1.46%
4,COCc1ccc(C(=O)N2CC[C@@](O)(COC)C(C)(C)C2)o1,3.183%
5,CCOCC1(CNCc2cc(O)c3cc(C)ccc3n2)CC1,1.355%
6,Cc1nc(CNC(=O)NC2CCN(c3ncccc3Cl)C2)no1 (stereo not given),-5.791%
7,Cc1cnc(N2CCO[C@@H]3CC(COCc4cccnc4)C[C@H]32)nc1.O=C(O)C(F)(F)F.O=C(O)C(F)(F)F (stereo not given in full),79.55%
8,CCOCCN1CCN(c2ccc(C#N)cn2)CC1,109.9%
9,CO[C@@H]1CCC[C@@H](N(C)C(=O)c2cc(F)ccc2F)[C@H]1O,130.1%
10,O=C(c1ccoc1)N1CCCCC1c1nc[nH]n1 (stereo not given),11.28%
11,CCC1CN(C(=O)Cc2coc(-c3ccccc3)n2)CCO1 (stereo not given),-15.78%
12,CC(C)COC(C)C(=O)NCc1ccc(-n2cncn2)nc1 (stereo not given),-8.308%
13,CCOCC(=O)N1CCC2(CC1)COC(COCc1ccccn1)C2.O=C(O)C(F)(F)F (stereo not given),-4.838%
14,CN(c1ccc(F)c(F)c1)S(=O)(=O)c1cc(C(=O)O)cs1,2.683%
15,CC(=O)c1cccc(OCCCC(=O)N(C)CCC(F)(F)F)c1,2.017%
16,CSCCC(Nc1nc(C)cc(C)n1)C(=O)NC1CC1 (stereo not given),102.4%
17,Cc1nc(C)n(CC2CCCN(Cc3ncc(C(C)(C)C)o3)C2)n1 (stereo not given),87.18%
18,COCC(=O)N1CCN(C(C)c2ncc(-c3ccccc3)o2)CC1 (stereo not given),108.5%
19,O=C(c1cc2c([nH]c1=O)CCC2)N1CCCC1c1ccccc1 (stereo not given),-12.47%
20,CCCn1nc(-c2nc(C3CC3)no2)ccc1=O,-1.199%
21,Cc1csc(N2CCCN(C(=O)c3c(C)oc(C)c3C)CC2)n1,12.08%
22,O=C(OCCF)c1cccc(C(=O)N2CCCC2)n1,7.504%

row,Compound,Percent Effect
1,CCc1ccc(O)c(C(=O)N2CCN(CC(=O)N3CCCCC3)CC2)c1,-4.126%
2,N#Cc1ccc(S(=O)(=O)NC(=O)C2CC2)c(C(F)(F)F)c1,6.344%
3,Fc1ccc(OCc2nnc([C@H]3CCN(Cc4cccnc4)C3)o2)cc1,16.65%
4,COCCN(Cc1ccccc1Cl)c1nc(CCN)nc2ccccc12,116.2%
5,CN(C)C(=O)COCc1cncc2c1CCN(Cc1nccn1C)C2,-3.709%
6,CC(C)c1ocnc1C(=O)NC1(c2cccc(F)c2)CCOCC1,-15.1%
7,CC(CO)Nc1ccc(-c2nc(Cc3ccc(F)cc3)no2)cn1 (stereo not given),-69.59%
8,CCOc1ccc(CNCCCn2ccnc2)cc1Br,7.125%
9,Cc1nc(N2CCCC2)ncc1-c1cc(O)nc(N2CCCC2)n1,3.993%
10,CC(C)N1CCCC(c2cc(C(F)(F)F)nc3nccn23)C1 (stereo not given),97.97%
11,Cc1cc(C(F)F)nn1C(C)C(=O)NCc1ncc[nH]1 (stereo not given),132.9%
12,CC(=O)N1CCC(N2CCOC[C@H]2c2nc(-c3ccncc3)c[nH]2)CC1,-16.93%
13,CCC(CO)N(Cc1ccsc1)Cc1ccccc1C(=O)O (stereo not given),6.266%
14,CCc1nsc(N2CCn3c(nnc3-c3ccccc3)C2)n1,-13.36%
15,Cc1csc(CCCNC(=O)NC2CC(=O)N(C(C)(C)C)C2)n1 (stereo not given),79.6%
16,CCc1cnc(CNC(=O)NCCCO)s1,97.97%
17,Cc1nn(C)c(C)c1CC(=O)NCc1cccnc1OC1CCCC1,8.742%
18,CN1CCN(Cc2cnc3n2CCN(CCc2ccccc2)C3)CC1.O=C(O)C(F)(F)F.O=C(O)C(F)(F)F.O=C(O)C(F)(F)F,127%
19,COc1ccc(C(=O)N(C)Cc2cccc(C#N)c2)c(OC)c1OC,5.74%
20,CCS(=O)(=O)N1C[C@H]2CN(Cc3ccc(OC)cc3)C(=O)[C@H]2C1,106.9%
21,CCN(CC)S(=O)(=O)N1CCCN(CC2CCCO2)CC1 (stereo not given),96.25%
22,CC(OCc1ccccc1)C(=O)NC1CCN(CC(N)=O)CC1 (stereo not given),-2.8%

row,Compound,Percent Effect
1,O=C(c1ccc(O)cc1)N1CCN(C(=O)c2ccc3c(c2)COC3)CC1,-5.572%
2,CSCCCNC(=O)C1CCC(=O)N(C2CCCC2)C1 (stereo not given),-0.8236%
3,C=C(C)Cn1nnc(C2(NC(=O)c3ccccc3)CCCC2)n1,-0.5972%
4,COCCNC(=O)[C@H]1CN(Cc2nccs2)C[C@H]2OCC[C@@H]12.O=C(O)C(F)(F)F.O=C(O)C(F)(F)F,-11.72%
5,CCOCCCn1c(NC(=O)c2scnc2C)nc2ccccc21,25.92%
6,Cc1ccccc1NS(=O)(=O)c1ccc(C(=O)O)cc1F,0.9629%
7,N#Cc1ccc(N2CCN(c3cnccn3)CC2)c(C(F)(F)F)c1,-6.859%
8,Cc1cccc(N2CC[C@H]3[C@H](CO[C@@H]3CN(C)Cc3ccco3)C2)n1.O=C(O)C(F)(F)F.O=C(O)C(F)(F)F,52.12%
9,CC(=O)N1CCCN(C(=O)c2cnc(OC(C)C)c(Cl)c2)CC1,-53.74%
10,CC(Cn1cccn1)NC(=O)Nc1ccccn1 (stereo not given),102.9%
11,Cc1cn2nc(N3CCCC3Cn3nc(C)nc3C)sc2n1 (stereo not given),128.5%
12,COCCN1C[C@H]2CN(C(=O)c3ccc4c(c3)OCO4)CCN2C1=O,-8.36%
13,COCCn1cc2c(n1)C(CNCc1ccsc1)OCC2.O=C(O)C(F)(F)F (stereo not given),95.33%
14,COc1ccc(-c2nc(CNC3CCc4nc(C)nn4C3)no2)cc1 (stereo not given),131.6%
15,CCc1n[nH]c(C2CN(C(=O)c3ccc4c(c3)CCC4)CCO2)n1 (stereo not given),79.95%
16,CC(C)N1CCO[C@@H]2CN(S(=O)(=O)c3cccs3)CC[C@@H]2C1.O=C(O)C(F)(F)F,96.63%
17,COc1cccc(C(=O)N(C)Cc2ncc(C)c(OC)c2C)c1OC,-3.642%
18,O[C@H]1CCN(CCCOc2ccccc2F)C[C@@]12CCCO2,90.29%
19,CN(Cc1nc(Cc2cccc(C(F)(F)F)c2)no1)C1CCCCC1,113.9%
20,Cn1nc(C(=O)N(CC(F)(F)F)c2cccc(Cl)c2)ccc1=O,-17.45%
21,N#Cc1ccc(OC2CCN(C(=O)c3cncc(Br)c3)CC2)nc1,3.966%
22,Cc1cnn(-c2ccc(C(=O)N3CCN(C)CC3C)cc2)c1 (stereo not given),-5.131%

row,Compound,Percent Effect
1,CN1C[C@@H](NC(=O)C2CC2)C[C@H]1c1nc(-c2cnccn2)no1,-3.142%
2,O=C(O)C(F)(F)F.c1coc(CN2Cc3ccnn3CC(COCC3CC3)C2)c1 (stereo not given),5.412%
3,Cc1cccc2c1nc(COCC(=O)O)n2-c1cnc(N)cn1,0.6066%
4,CCOc1cccc(CNC(=O)C(C)(C)C#N)c1OC(F)F,-15.69%
5,Cc1ccc(CNC(=O)CN2CCN(CCO)CC2)s1,0.0165%
6,CC(C)C1CN(C(=O)c2nccnc2N)CCS1 (stereo not given),-3.274%
7,COCCN(C)CC(=O)N1C[C@@H](NC(C)=O)[C@H](c2ccc(OC)cc2)C1,3.177%
8,CCN1CCN(S(=O)(=O)N2CCCC2)[C@H]2CS(=O)(=O)C[C@H]21,-2.731%
9,O=C(O)C(=O)O.c1cnc(-c2noc(C3CN(Cc4ccsc4)C3)n2)cn1,20.73%
10,CC(C)N(C)S(=O)(=O)c1ccc2c(c1)CCN(C(=O)c1ccccn1)C2,85.52%
11,O=C(c1cc(F)cc(Cl)c1)N1C[C@@H]2CC[C@H](C1)N(Cc1ccccc1)C2,106.3%
12,C=C(C)COc1cccc(CNC(CC)c2ccnn2C)c1 (stereo not given),-16.98%
13,Cc1nc(-c2cccc(C(=O)N(C)C)c2)cs1,-24.42%
14,CC(=O)N[C@@H]1CN(Cc2ccccc2-n2cccn2)C[C@H]1C(C)C,1.725%
15,O=C(c1cc(Cl)ccc1OC1CCN(C2CCCC2)CC1)N1CCCO1,-1.079%
16,CCC(CC)NCC(c1ccccn1)N1CCOCC1 (stereo not given),8.316%
17,COc1ccc(CC(=O)N2CCCCC2Cn2cc(C)cn2)cc1F (stereo not given),102.6%
18,CC(NC(=O)NCC1(c2ccccc2)CCC1)c1nncn1C (stereo not given),0.9782%
19,CC(C)Nc1ncnc2c1CCN(Cc1nccn1C)CC2.O=C(O)C(F)(F)F.O=C(O)C(F)(F)F,-25.56%
20,CC1=Nc2c(c(O)nn2C(C)C)C(c2cnn(C)c2)S1 (stereo not given),103.6%
21,O=C(c1cccc2[nH]ccc12)N1CCC2(CCOC2)C1 (stereo not given),-0.4242%
22,CN(c1ncnc2c1cnn2C)C1CCCN(c2cccnn2)C1 (stereo not given),-20.96%
